The results in this text go back to PubChem BioAssay (EPA / NIEHS).

“And” between values parts separate entries of the source, which are not always exact repeats. Identical values can stand only once. Results filed as inconclusive are left out. Some structures have more than one record in an assay (separate samples or runs), and their calls can disagree. The source made the active and inactive calls. How the source made its calls: active means hit-call score of the fitted dose curve at least 0.9, where 1 is the maximum; inconclusive means response in the unintended direction; inactive means score below 0.9.

human Peripheral-type Benzodiazepine Receptor (PBR), TSPO (gene 706), sequence (P30536 whole entry, looked up): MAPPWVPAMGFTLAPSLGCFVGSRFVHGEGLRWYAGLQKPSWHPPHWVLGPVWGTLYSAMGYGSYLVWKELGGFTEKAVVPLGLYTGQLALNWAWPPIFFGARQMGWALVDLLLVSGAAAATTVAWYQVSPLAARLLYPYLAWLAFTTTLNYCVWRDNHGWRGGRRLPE
human Androgen Receptor (AR), AR (gene 367), sequence (P10275 whole entry, looked up): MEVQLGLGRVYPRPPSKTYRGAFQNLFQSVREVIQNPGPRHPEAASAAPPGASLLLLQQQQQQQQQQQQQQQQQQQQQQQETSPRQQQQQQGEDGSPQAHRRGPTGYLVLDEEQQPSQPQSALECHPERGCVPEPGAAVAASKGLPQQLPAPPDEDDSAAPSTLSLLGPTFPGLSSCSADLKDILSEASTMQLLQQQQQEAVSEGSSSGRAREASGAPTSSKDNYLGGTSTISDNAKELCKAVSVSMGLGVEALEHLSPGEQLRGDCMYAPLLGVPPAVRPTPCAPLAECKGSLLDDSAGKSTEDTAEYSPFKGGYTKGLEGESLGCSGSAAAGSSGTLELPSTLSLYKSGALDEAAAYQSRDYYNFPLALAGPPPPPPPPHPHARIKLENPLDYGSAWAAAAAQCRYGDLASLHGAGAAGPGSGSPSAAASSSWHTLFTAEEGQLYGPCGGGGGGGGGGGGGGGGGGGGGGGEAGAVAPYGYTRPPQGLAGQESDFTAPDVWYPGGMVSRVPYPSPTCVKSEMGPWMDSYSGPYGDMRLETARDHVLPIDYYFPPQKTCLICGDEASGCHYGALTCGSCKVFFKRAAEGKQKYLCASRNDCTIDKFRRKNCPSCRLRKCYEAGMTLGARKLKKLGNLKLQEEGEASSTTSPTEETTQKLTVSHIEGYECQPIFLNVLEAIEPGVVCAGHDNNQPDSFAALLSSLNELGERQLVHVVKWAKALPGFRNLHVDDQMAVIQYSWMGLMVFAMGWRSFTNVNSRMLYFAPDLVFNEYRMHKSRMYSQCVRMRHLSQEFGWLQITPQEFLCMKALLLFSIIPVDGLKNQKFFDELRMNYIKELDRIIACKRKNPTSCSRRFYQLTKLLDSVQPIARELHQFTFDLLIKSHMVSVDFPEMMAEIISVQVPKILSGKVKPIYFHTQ
rat Gamma-Aminobutyric Acid Type A Receptor, Non-Selective (GABAR-NonSelective), Gabra1 (gene 29705), sequence (P62813 whole entry, looked up): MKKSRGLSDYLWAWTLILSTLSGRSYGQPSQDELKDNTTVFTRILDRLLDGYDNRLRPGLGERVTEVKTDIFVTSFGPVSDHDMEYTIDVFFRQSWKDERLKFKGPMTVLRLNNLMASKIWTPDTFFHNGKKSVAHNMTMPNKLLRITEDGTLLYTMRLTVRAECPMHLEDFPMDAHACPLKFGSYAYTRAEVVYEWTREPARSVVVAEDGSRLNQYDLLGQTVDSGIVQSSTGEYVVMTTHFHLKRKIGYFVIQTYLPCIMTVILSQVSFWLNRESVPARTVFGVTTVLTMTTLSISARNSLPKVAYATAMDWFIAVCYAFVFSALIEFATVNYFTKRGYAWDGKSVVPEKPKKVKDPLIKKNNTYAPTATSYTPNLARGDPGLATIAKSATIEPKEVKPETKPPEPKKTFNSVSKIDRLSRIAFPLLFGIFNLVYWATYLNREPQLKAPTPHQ
Voltage-gated inwardly rectifying potassium channel KCNH2 (Homo sapiens), sequence (Q12809 whole entry, looked up): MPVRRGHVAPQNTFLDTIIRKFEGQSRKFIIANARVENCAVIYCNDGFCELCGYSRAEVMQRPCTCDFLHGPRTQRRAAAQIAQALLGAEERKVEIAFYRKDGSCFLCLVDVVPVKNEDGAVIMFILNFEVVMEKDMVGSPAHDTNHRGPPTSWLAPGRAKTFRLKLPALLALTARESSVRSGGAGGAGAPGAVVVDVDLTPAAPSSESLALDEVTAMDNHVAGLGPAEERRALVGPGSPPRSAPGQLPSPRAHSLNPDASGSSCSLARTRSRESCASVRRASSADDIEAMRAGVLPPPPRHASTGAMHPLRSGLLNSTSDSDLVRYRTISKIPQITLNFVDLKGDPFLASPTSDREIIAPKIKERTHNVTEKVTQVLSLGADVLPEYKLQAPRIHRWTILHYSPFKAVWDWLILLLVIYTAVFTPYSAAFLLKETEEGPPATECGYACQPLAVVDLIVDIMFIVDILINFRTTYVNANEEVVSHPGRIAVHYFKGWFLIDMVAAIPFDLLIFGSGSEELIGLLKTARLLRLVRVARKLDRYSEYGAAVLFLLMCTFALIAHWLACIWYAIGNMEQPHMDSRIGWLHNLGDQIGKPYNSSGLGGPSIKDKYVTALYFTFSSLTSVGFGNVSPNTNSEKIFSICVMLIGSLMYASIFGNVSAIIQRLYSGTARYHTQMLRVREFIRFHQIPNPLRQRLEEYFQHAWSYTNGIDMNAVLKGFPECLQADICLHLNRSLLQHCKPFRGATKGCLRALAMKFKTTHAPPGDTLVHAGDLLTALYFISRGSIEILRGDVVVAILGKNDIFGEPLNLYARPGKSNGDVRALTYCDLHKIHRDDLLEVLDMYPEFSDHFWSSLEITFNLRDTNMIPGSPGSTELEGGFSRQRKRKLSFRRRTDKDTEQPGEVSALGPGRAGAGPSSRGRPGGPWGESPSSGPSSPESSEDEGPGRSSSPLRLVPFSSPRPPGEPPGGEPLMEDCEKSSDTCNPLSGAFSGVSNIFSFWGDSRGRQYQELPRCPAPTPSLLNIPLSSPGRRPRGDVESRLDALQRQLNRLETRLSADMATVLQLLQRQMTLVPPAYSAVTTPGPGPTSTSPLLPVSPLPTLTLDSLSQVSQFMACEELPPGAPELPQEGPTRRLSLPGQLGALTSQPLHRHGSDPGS
rat Peripheral-type Benzodiazepine Receptor (PBR), Tspo (gene 24230), sequence (P16257 whole entry, looked up): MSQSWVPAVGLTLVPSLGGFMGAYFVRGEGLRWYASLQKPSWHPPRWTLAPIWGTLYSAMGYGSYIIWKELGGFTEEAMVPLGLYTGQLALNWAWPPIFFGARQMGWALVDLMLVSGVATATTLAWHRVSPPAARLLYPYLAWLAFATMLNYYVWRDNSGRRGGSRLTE
rat Thyrotropin Releasing Hormone Receptor (TRH), Trhr (gene 25570), sequence (Q01717 whole entry, looked up): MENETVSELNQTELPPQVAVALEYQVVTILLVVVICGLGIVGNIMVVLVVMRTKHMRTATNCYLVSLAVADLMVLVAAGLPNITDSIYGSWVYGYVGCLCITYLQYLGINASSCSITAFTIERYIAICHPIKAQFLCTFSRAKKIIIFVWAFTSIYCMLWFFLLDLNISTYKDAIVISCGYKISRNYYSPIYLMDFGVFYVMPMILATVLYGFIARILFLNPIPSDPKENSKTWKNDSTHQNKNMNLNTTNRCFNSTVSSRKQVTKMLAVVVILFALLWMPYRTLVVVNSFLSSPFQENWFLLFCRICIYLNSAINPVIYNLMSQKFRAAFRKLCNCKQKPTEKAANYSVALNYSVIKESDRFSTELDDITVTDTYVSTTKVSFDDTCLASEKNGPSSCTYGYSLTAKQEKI

The first assay deals with bovine Gamma-Aminobutyric Acid Type A Receptor BDZ, alpha 5 site (GABARa5), GABRA5 (gene 523515) (UniProt Q08E50). The assay is described as follows: NVS_LGIC_bGABARa5: NovaScreen (NVS) Ligand-Gated Ion Channel Assay for bovine Gamma-Aminobutyric Acid Type A Receptor BDZ, alpha 5 site (GABARa5) (AID 2283323). As to the method: NVS_LGIC_bGABARa5 is a biochemical, single-readout assay that uses extracted gene-proteins from Bovine hippocampal membranes in a tissue-based cell-free assay. Measurements were taken 1 hour after chemical dosing in a 48-well plate.NVS_LGIC_bGABARa5 is one of one assay component(s) measured or calculated from the NVS_LGIC_bGABARa5 assay. It is designed to make measurements of radioligand binding, a form of binding reporter, as detected with scintillation counting signals by Filter-based radiodetection technology.Data from the assay component NVS_LGIC_bGABARa5 was analyzed into 1 assay endpoint. This assay endpoint, NVS_LGIC_bGABARa5, was analyzed in the positive analysis fitting direction relative to DMSO as the negative control and baseline of activity. Using a type of binding reporter, loss-of-signal activity can be used to understand changes in the binding as they relate to the gene GABRA5. Furthermore, this assay endpoint can be referred to as a primary readout, because the performed assay has only produced 1 assay endpoint. To generalize the intended target to other relatable targets, this assay endpoint is annotated to the ion channel intended target family, where the subfamily is ligand-gated ion channel.
bovine Gamma-Aminobutyric Acid Type A Receptor BDZ, alpha 5 site (GABARa5), GABRA5 (gene 523515), sequence (Q08E50 whole entry, looked up): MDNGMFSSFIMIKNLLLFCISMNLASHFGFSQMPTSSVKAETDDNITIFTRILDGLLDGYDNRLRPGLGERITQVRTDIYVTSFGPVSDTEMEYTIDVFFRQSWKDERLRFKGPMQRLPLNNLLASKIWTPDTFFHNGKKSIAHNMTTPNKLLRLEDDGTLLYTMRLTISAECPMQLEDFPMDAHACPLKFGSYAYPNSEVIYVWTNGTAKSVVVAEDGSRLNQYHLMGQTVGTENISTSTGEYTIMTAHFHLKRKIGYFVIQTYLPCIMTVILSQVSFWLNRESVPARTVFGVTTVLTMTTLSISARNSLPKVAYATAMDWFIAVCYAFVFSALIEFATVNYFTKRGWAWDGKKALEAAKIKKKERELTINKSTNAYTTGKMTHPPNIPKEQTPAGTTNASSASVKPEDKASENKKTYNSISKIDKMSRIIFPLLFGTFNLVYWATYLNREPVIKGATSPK
Binding assays used specific radioligands (tritiated, iodinated) with non-radioactive competitive displacement ligands in agonist or antagonist protocols (as indicated) and various reference compounds and inhibitors to titrate specific binding to receptors and transporters. Most enzyme assays (CYPs, kinases, phosphatases, proteases, HDACs) used recombinant protein and specific substrates (fluorescence mostly, some colorimetric and radioactive) and inhibitors, followed by a biochemical separation of substrate and product. All assays for the biochemical HTS were initially run in duplicate at a single concentration (10 uM for CYP450 assays and 25 uM for all others). […]
In the case of `N#CC(CCc1ccc(Cl)cc1)(Cn1cncn1)c1ccccc1` (configuration not stated), the molecule was classed as inactive.

For the molecule `CCCCOC(=O)c1ccccc1C(=O)OCCCC`, the AC50 is 32.5 µM (active) and 19.3 µM (active).

In the case of `COc1ccc(C(c2ccc(OC)cc2)C(Cl)(Cl)Cl)cc1`, the result was inactive.

A further assay concerns the target rat Gamma-Aminobutyric Acid Type A Receptor, Non-Selective (GABAR-NonSelective), Gabra1 (gene 29705) (UniProt P62813). Nature of the assay: NVS_LGIC_rGABAR_NonSelective: NovaScreen (NVS) Ligand-Gated Ion Channel Assay for rat Gamma-Aminobutyric Acid Type A Receptor, Non-Selective (GABAR-NonSelective) (AID 2283326). In outline: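 Compounds were first screened in duplicate at 25 uM, with actives run as singleton concentration series (max 50 uM). Binding of a radioligand to rat whole-brain GABA-A preparation was measured by filtration and scintillation counting after 1 h, DMSO baseline.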
In the case of `CN(C)C(=S)SSC(=S)N(C)C`, the result was inactive.

Consider `C=CCC1=C(C)[C@@H](OC(=O)[C@@H]2[C@@H](C=C(C)C)C2(C)C)CC1=O`, for which the molecule was classed as inactive.

On to `CCOC(=O)C(Cl)Cc1cc(-n2nc(C)n(C(F)F)c2=O)c(F)cc1Cl` (configuration not stated), for which the call was inactive.

Regarding `C=CCC1=C(C)C(OC(=O)C2C(C=C(C)C)C2(C)C)CC1=O` (configuration not stated), the AC50 was 7.41 µM (active) and 66.1 nM (active).

Turning to `N#Cc1cc(Br)c(O)c(Br)c1`, the outcome was inactive.

Another assay addresses rat Thyrotropin Releasing Hormone Receptor (TRH), Trhr (gene 25570) (UniProt Q01717). The assay is described as follows: NVS_GPCR_rTRH: NovaScreen (NVS) G Protein-Coupled Receptor Assay for rat Thyrotropin Releasing Hormone Receptor (TRH) (AID 2283329).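 Further: hit means lower bound tracer signal versus DMSO baseline.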 In outline: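 Rat forebrain membrane prep, radioligand displacement, filter scintillation readout at 4 h. Single conc 25 uM, duplicate; actives retested as concentration series. DMSO = negative control/baseline.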
Turning to `CNC(=S)S`, the molecule was classed as inactive.

In the case of `N#Cc1nn(-c2c(Cl)cc(C(F)(F)F)cc2Cl)c(N)c1S(=O)C(F)(F)F` (configuration not stated), the molecule was called inactive.

For `CCOc1cc(Oc2ccc(C(F)(F)F)cc2Cl)ccc1[N+](=O)[O-]`, the molecule was classed as inactive.

Regarding `Oc1ccccc1-c1ccccc1`, the molecule was called inactive.

Turning to `OC(c1ccc(Cl)cc1)(c1cncnc1)c1ccccc1Cl` (configuration not stated), the call was inactive.

Turning to `CC(C)Oc1cc(-n2nc(C(C)(C)C)oc2=O)c(Cl)cc1Cl`, the molecule was classed as inactive.

Another assay has as its target human Peripheral-type Benzodiazepine Receptor (PBR), TSPO (gene 706) (UniProt P30536). Nature of the assay: NVS_MP_hPBR: NovaScreen (NVS) Membrane Protein Assay for human Peripheral-type Benzodiazepine Receptor (PBR) (AID 2283331).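 Further: hits reduce radioligand binding relative to DMSO baseline.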 In outline:
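Cell-free binding to human colonic membrane preparations measured by filter-based scintillation counting after 1 h. Compounds first run at 25 uM in duplicate, then concentration series for actives; signal loss against DMSO baseline.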
As to `O=C(Nc1ccccc1)Nc1ccnc(Cl)c1`, the call was inactive.

For `CNC(=S)S`, the molecule was called inactive.

In the case of `C=CCC1=C(C)[C@@H](OC(=O)[C@@H]2[C@@H](C=C(C)C)C2(C)C)CC1=O`, the AC50 is 25 µM (active).

For `CCOC(=O)C(Cl)Cc1cc(-n2nc(C)n(C(F)F)c2=O)c(F)cc1Cl` (configuration not stated), the half-maximal activity concentration (AC50) was 25 µM (active).

`Oc1ccccc1-c1ccccc1`: the molecule was called inactive.

Take `OC(c1ccc(Cl)cc1)(c1cncnc1)c1ccccc1Cl` (configuration not stated): the call was inactive.

For `CCON=C(CC)C1=C(O)CC(c2c(C)cc(C)cc2C)CC1=O` (configuration not stated), the molecule was called inactive.

Take `C=CCC1=C(C)C(OC(=O)C2C(C=C(C)C)C2(C)C)CC1=O` (configuration not stated): the result was inactive.

In the case of `C=CC1(C)OC(=O)N(c2cc(Cl)cc(Cl)c2)C1=O` (configuration not stated), the molecule was called inactive.

As for `CCCCOC(=O)c1ccccc1C(=O)OCCCC`, the AC50 is 22.1 µM (active) [middle of 5 runs].

In the case of `CCOC(=O)CC(SP(=S)(OC)OC)C(=O)OCC` (configuration not stated), the AC50 was 2.17 µM (active).

With `COc1ccc(C(c2ccc(OC)cc2)C(Cl)(Cl)Cl)cc1`, the molecule was classed as inactive.

As to `CCCCC(CC)COC(=O)c1ccccc1C(=O)OCC(CC)CCCC` (configuration not stated), the AC50 was 8.75 µM (active).

As for `O=C(O)COc1nc(Cl)c(Cl)cc1Cl`, the outcome was inactive.

On to `CCCC1COC(Cn2cncn2)(c2ccc(Cl)cc2Cl)O1` (configuration not stated), for which the AC50 was 17.3 µM (active).

The next assay addresses human Androgen Receptor (AR), AR (gene 367) (UniProt P10275). The assay is described as follows: NVS_NR_hAR: NovaScreen (NVS) Nuclear Receptor Binding Assay for human Androgen Receptor (AR) (AID 2283332). In outline:
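Radioligand competitive binding, scintillation read-out, in cell-free extract from LnCAP, measured 20 h after dosing. Screened first in duplicate at 25 uM, then concentration series for actives; activity fitted against DMSO.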
Take `O=C(Nc1ccccc1)Nc1ccnc(Cl)c1`: the AC50 is 5.13 µM (active).

For the molecule `CCOC(=O)CC(SP(=S)(OC)OC)C(=O)OCC` (configuration not stated), the AC50 is 25 µM (active).

For `CCCC1COC(Cn2cncn2)(c2ccc(Cl)cc2Cl)O1` (configuration not stated), the AC50 was 18.1 µM (active).

The next assay has as its target Voltage-gated inwardly rectifying potassium channel KCNH2 (Homo sapiens) (UniProt Q12809). Nature of the assay: NVS_IC_hKhERGCh: NovaScreen (NVS) Ion Channel Assay for human Potassium Channel ERG (KhERGCh) (AID 2283333). In outline: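 Membranes from CHO cells expressing human ERG; displacement of radioligand measured by filtration and scintillation after 0.75 h. Single-concentration duplicate screen at 25 uM, then concentration-response for actives; DMSO baseline.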
As to `O=C(Nc1ccccc1)Nc1ccnc(Cl)c1`, the AC50 was 9.2 µM (active).

Take `OC(c1ccc(Cl)cc1)(c1cncnc1)c1ccccc1Cl` (configuration not stated): the outcome was inactive.

Consider `CCCC1COC(Cn2cncn2)(c2ccc(Cl)cc2Cl)O1` (configuration not stated), for which the molecule was classed as inactive.

Another assay deals with rat Peripheral-type Benzodiazepine Receptor (PBR), Tspo (gene 24230) (UniProt P16257). The assay is described as follows: NVS_MP_rPBR: NovaScreen (NVS) Membrane Protein Assay for rat Peripheral-type Benzodiazepine Receptor (PBR) (AID 2283335). In outline:
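Single-concentration duplicate screening at 25 uM preceded concentration-series retesting of actives. Binding of a specific radioligand to rat kidney membrane PBR was read by filtration radiodetection after 1 h, with plate-wise positive and negative controls.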
With `O=C(Nc1ccccc1)Nc1ccnc(Cl)c1`, the AC50 was 15.6 µM (active).

Take `CN(C)C(=S)SSC(=S)N(C)C`: the AC50 was 11 µM (active).

On to `CNC(=S)S`, for which the molecule was classed as inactive.

On to `C=CCC1=C(C)[C@@H](OC(=O)[C@@H]2[C@@H](C=C(C)C)C2(C)C)CC1=O`, for which the AC50 is 37.7 µM (active).

Regarding `CCOC(=O)C(Cl)Cc1cc(-n2nc(C)n(C(F)F)c2=O)c(F)cc1Cl` (configuration not stated), the AC50 was 16.1 µM (active).

Turning to `Oc1ccccc1-c1ccccc1`, the call was inactive.

For the molecule `OC(c1ccc(Cl)cc1)(c1cncnc1)c1ccccc1Cl` (configuration not stated), the AC50 was 4.89 µM (active).

As for `C=CCC1=C(C)C(OC(=O)C2C(C=C(C)C)C2(C)C)CC1=O` (configuration not stated), the result was inactive.

Consider `C=CC1(C)OC(=O)N(c2cc(Cl)cc(Cl)c2)C1=O` (configuration not stated), for which the AC50 is 2.19 µM (active) and 1.01 µM (active) and 693 nM (active); the molecule was called inactive.

In the case of `CCCCOC(=O)c1ccccc1C(=O)OCCCC`, the AC50 is 13.4 µM (active) and 15.5 µM (active).

In the case of `CCOC(=O)CC(SP(=S)(OC)OC)C(=O)OCC` (configuration not stated), the AC50 is 10.5 µM (active).

Turning to `COc1ccc(C(c2ccc(OC)cc2)C(Cl)(Cl)Cl)cc1`, the molecule was classed as inactive.

Turning to `CCCCC(CC)COC(=O)c1ccccc1C(=O)OCC(CC)CCCC` (configuration not stated), the AC50 is 15.6 µM (active).

`O=C(O)COc1nc(Cl)c(Cl)cc1Cl`: the AC50 was 14.6 µM (active).

As to `CCCC1COC(Cn2cncn2)(c2ccc(Cl)cc2Cl)O1` (configuration not stated), the AC50 is 12.3 µM (active).

Another assay has as its system guinea pig Histamine Receptor (H2), gene 100729734. The assay is described as follows: NVS_GPCR_gH2: NovaScreen (NVS) G Protein-Coupled Receptor Assay for guinea pig Histamine Receptor (H2) (AID 2283342). In outline: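 Guinea pig striatal membrane preparation with specific radioligand; bound counts measured by filtration and scintillation 1 h post-dosing, DMSO as baseline. Chemicals passing a 25 uM duplicate screen were titrated to a 50 uM maximum.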
As to `CN(C)C(=S)SSC(=S)N(C)C`, the outcome was inactive.

As for `N#CC(CCc1ccc(Cl)cc1)(Cn1cncn1)c1ccccc1` (configuration not stated), the outcome was inactive.

Regarding `C=CCC1=C(C)C(OC(=O)C2C(C=C(C)C)C2(C)C)CC1=O` (configuration not stated), the result was inactive.

In the case of `CCCC1COC(Cn2cncn2)(c2ccc(Cl)cc2Cl)O1` (configuration not stated), the result was inactive.

A further assay concerns NCBI gene 100848466. Nature of the assay: NVS_NR_bPR: NovaScreen (NVS) Nuclear Receptor Binding Assay for bovine Progextron Receptor (PR) (AID 2283343).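 On AC50: actives lower bound radioligand signal below DMSO meaning displacement of the label.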 The gist of the method:
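Competitive radioligand binding with membranes from bovine uterus, scintillation read-out at 18 h post-dose. Compounds first tested in duplicate at 25 uM, then actives in concentration series; loss-of-signal relative to DMSO.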
Take `Oc1ccccc1-c1ccccc1`: the AC50 is 31.3 µM (active).

Take `C=CC1(C)OC(=O)N(c2cc(Cl)cc(Cl)c2)C1=O` (configuration not stated): the molecule was called inactive.

As to `CCCCOC(=O)c1ccccc1C(=O)OCCCC`, the molecule was classed as inactive.

As to `CCOC(=O)CC(SP(=S)(OC)OC)C(=O)OCC` (configuration not stated), the outcome was inactive.

Consider `COc1ccc(C(c2ccc(OC)cc2)C(Cl)(Cl)Cl)cc1`, for which the result was inactive.

Consider `CCCCC(CC)COC(=O)c1ccccc1C(=O)OCC(CC)CCCC` (configuration not stated), for which the call was inactive.

Regarding `CCCC1COC(Cn2cncn2)(c2ccc(Cl)cc2Cl)O1` (configuration not stated), the AC50 is 17.9 µM (active).

A word on the AC50: it is the midpoint of the concentration-response curve, whichever way the signal moves.
